ELG1 DNA repair = blocks ELG1-dependent DNA repair in HEK293T cells; HEK293T ELG1-luciferase reporter, luminescence, 16 h; DNA damage induced by 5-fluorouridine; Potency, µM (highest dose often 46.1 µM), without a hit: at the top dose activity change, negative = inhibition, hits mostly inhibitors; actives 2.3% (n = 330,000); AID 504467; note: potency is the fitted concentration of half-maximal effect; nearly all actives have a fitted effect of over 55% in size
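DMSO vehicle served as the neutral condition. Each well held 2,000 cells given 5-fluorouridine plus compound; after 16 hr at 37 °C/5% CO2, ONE-Glo was added and luciferase measured 30 min later.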
Giardia killer = Giardia lamblia killing. Giardia lamblia trophozoite viability. activity change, % at 7.66 µM, hits read low. actives 0.15% (n = 340,000). AID 540267; in the data active = activity change below about -80%; inconclusive = between about -30% and that limit;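 note: parasites exposed to compound for two days anaerobically before the ATP read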
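Each well holds 100 Giardia trophozoites and compound. After two days (48 hrs) at 37 deg C in anaerobic conditions, ATP is quantified by luminescence.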
TDP1 cell CPT = growth inhibition of DT40 Tdp1-/-;hTDP1 cells with camptothecin (screen for TDP1 inhibitors); chicken DT40 Tdp1-/-;hTDP1 cells + 20 nM CPT, ATP luminescence, 48 h; Potency, µM (top dose mostly 46.2 µM), inactives show at the top dose activity change, negative = growth inhibition, actives largely listed as inhibitors; actives 12% (n = 420,000); AID 686979; note: potency is the fitted concentration of half-maximal effect; nearly all actives have a fitted effect of over 55% in size
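Cell growth measured by CellTiter-Glo luminescence after a minimum 48 h, 37 C compound exposure with 20 nM CPT in Tdp1-knockout DT40 cells stably expressing hTDP1, seeded 400/well; qHTS titration format.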
DT40 TDP1 no CPT = qHTS for Inhibitors of human tyrosyl-DNA phosphodiesterase 1 (TDP1): qHTS in cells in absence of CPT. DT40 Tdp1-/- hTDP1 cells, no CPT, ATP luminescence, 48 h. Potency, µM (series often up to 46.2 µM), for the others: top-dose activity change, negative = growth inhibition, most hits filed as inhibitors. actives 15% (n = 420,000). AID 686978, 2013; note: potency is the fitted concentration of half-maximal effect; nearly all actives have a fitted effect of over 55% in size
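Seeded 400 DT40-hTDP1 cells/well (vehicle DMSO, no 20 nM CPT); pinned compounds; ≥48 hr at 37 °C; CellTiter-Glo luminescence as viability measure.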
IL-1B inflam inh = blocks inflammasome-driven IL-1 beta release | THP-1 LPS/ATP IL-1B secretion, AlphaLISA, 16 h; active compounds read low | activity change, % at 57.5 µM | actives 4.7% (n = 360,000) | AID 743279; in the data active = activity change below about -50%; inconclusive = mostly about -30% to -49%
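Secreted IL-1B measured by AlphaLISA bead assay after 16 h compound exposure of THP-1 cells; compounds (final up to 57.5 uM) added 1 h before LPS (250 ng/mL) and ATP (1.25 mM) stimulation; lower signal means less secretion.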
TDP1 block = blocks human tyrosyl-DNA phosphodiesterase 1; Q9NUW8; recombinant TDP1, AlphaScreen DNA substrate cleavage; Potency, µM (doses to about 130 µM), inactives show at the highest dose activity change, negative = inhibition, usual class: inhibitors; actives 0.28% (n = 350,000); note: potency is the fitted concentration of half-maximal effect; nearly all actives have a fitted effect of over 40% in size
Target sequence (Q9NUW8 whole entry, looked up): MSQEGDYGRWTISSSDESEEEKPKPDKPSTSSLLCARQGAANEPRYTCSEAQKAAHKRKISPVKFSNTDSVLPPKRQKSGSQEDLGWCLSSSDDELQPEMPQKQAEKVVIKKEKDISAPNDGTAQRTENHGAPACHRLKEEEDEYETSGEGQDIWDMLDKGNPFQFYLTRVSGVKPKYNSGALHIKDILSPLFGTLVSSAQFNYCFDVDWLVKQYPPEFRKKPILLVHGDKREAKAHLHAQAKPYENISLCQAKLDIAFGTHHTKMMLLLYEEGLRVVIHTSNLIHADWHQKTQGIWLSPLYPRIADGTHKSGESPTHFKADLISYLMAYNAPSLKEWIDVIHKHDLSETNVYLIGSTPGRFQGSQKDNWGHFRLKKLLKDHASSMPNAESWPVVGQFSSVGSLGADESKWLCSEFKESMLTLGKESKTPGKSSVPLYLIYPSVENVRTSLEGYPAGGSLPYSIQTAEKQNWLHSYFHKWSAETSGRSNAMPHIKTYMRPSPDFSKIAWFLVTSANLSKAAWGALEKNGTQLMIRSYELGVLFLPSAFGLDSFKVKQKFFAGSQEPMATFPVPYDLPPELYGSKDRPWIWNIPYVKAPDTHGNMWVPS
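Signal: AlphaScreen proximity between streptavidin donor and anti-FITC acceptor beads on intact substrate. Reaction: Tdp1 1 nM, substrate 15 nM final, 5 min RT after 15 min compound preincubation.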
The depositor's hits bear a star; ? = inconclusive; · = not tested or not shown; ! = repeats disagree; [ ] = remark or other dose. Sampled rows, rich in hits. Any-hit rate of the full collection: about 19%. Unless noted, calls come from the whole dose curve; as a rule, active = well fitted curve in the direction sought with a large enough effect; inconclusive = small, poorly fitted or top-dose-only effect, or another doubt; inactive = no such curve, though single readings can be large; an effect the other way counts as inactive or inconclusive. % is set by controls: 0 for no effect and ±100 for the full control effect.

SMILES | ELG1 DNA repair | Giardia killer | TDP1 cell CPT | DT40 TDP1 no CPT | IL-1B inflam inh | TDP1 block
O=C(CCn1cccn1)Nc1ccc(-c2ccno2)cc1 | ? | -16 | 9% | 7% | -10 | 0%
O=C(NNC(=O)c1ccccc1Br)c1ccc(SCC2CCCO2)c([N+](=O)[O-])c1 (stereo not given) | -19% | -7 | 0% | -12% | -1 | 5%
O=C(/C=C/c1ccccc1)NC(=S)Nc1ncccn1 | 4% | -20 | -3% | -20% | -14 | ·
CCOC(=O)Cn1c(=O)c2c(nc(N3CCCCC3)n2Cc2ccccc2)n(C)c1=O | ? | 5 | 21µM* | 15µM* | -1 | -2%
COc1ccc(CNc2ccc([N+](=O)[O-])cc2C)cc1 | 21% | -29 | ? | -28% | -8 | 6%
c1ccc(-c2nc(-c3cccs3)[nH]c2-c2ccccc2)cc1 | ? | 5 | ? | ? | -3 | 2%
CCN1CCN(c2nc(-c3ccccc3)nc3ccccc23)CC1 | -19% | -24 | ? | 29µM* | -65* | 0%
O=C(CN1C(=O)/C(=C\c2cccc(Cl)c2)Oc2ccccc21)N1CCN(c2ccccn2)CC1 | 6% | · | · | · | · | 8%
CCNc1nc(N2CCCN(C)CC2)nc2cc(OC)c(OC)cc12 | · | · | 11µM* | 11µM* | · | ·
CCOC(=O)c1ccc(-n2c(C)ccc2C)cc1 | -2% | 15 | -11% | -5% | -14 | 7%
CC(=O)c1c(C)[nH]c(C(=O)Nc2ccc(N3CCCCCC3)cc2)c1C | · | · | ? | ? | 3 | ·
Cc1nc(NC(=O)c2ccccc2)sc1-c1csc(NCCc2ccccc2)n1 | ? | 10 | 23µM* | 16µM* | 2 | 3%
O=C(C1CCCO1)N1CCN(S(=O)(=O)c2cc(C(F)(F)F)ccc2Cl)CC1 (stereo not given) | 1% | 11 | -7% | -7% | 18 | -15%
Cc1ccc2c(c1)CN(CCNC(=O)C(C)Oc1ccccc1)CC(C)O2 (stereo not given) | · | · | 7%[9.04 µM] | -16% | · | ·
COc1cc(Nc2ccccn2)cc(C(=O)Nc2cccc(C(F)(F)F)c2)c1 | ? | -6 | 16µM* | ? | -5 | 2%
CCOc1ccc(Cl)cc1CNCCCSc1nnnn1C | · | · | -26% | -29% | · | 5%
COc1ccc(NC(=O)CSC2=Nc3ccccc3C3=NC(Cc4ccccc4)C(=O)N23)cc1 (stereo not given) | · | · | ? | 21µM* | · | 1%
CCOC(=O)Cn1ccc(NC(=O)COc2ccc(F)cc2)n1 | 9% | -11 | -18% | -10% | -26 | 18%
CC(=O)/C(=C/c1ccc(N(C)C)cc1)C(=O)c1ccccc1 | -16% | -15 | ? | ? | -5 | 8%
CC1CC(C)CN(S(=O)(=O)c2ccc(NC(=O)c3ccc(=O)[nH]c3)cc2)C1 (stereo not given) | -7% | -4 | 3.3µM* | 2.9µM* | 10 | -4%
COc1ccc(-c2noc(CCC(=O)NC3CCCC3)n2)cc1 | -1% | ? | -26% | ? | 16 | 8%
CCN1CCN(C(=O)c2cc(COc3ccc4ncccc4c3)on2)CC1 | ? | 11 | 16µM* | 10µM* | 19 | 0%
CCC(C)n1ncn(-c2ccc(N3CCN(c4ccc(OCC5COC(Cn6cncn6)(c6ccc(Cl)cc6Cl)O5)cc4)CC3)cc2)c1=O (stereo not given) | · | -14 | 2.6µM* | 2.3µM* | 129 | 8%

Bioassay records (PubChem)
